Experimental data taken from PubChem BioAssay (Tox21).
Inconclusive results are not listed. Where a call stands in place of a potency, no number is given. The source made the active and inactive calls. Unless noted, the call rests on the fitted dose curve; in most records, active means well fitted curve in the direction sought with a large enough effect in the repeat runs; inconclusive means weak or mixed curves; inactive means no such curve, though single readings can be large; an effect the other way counts as inactive or inconclusive.

Legend:
[1] = qHTS assay to identify small molecule that activate the aryl hydrocarbon receptor (AhR) signaling pathway - cell viability counter screen (AID 743086); further: nearly all actives have a fitted effect of over 45% in size; further: potency means the concentration at half of the fitted maximal effect
Procedure, shortened: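 HepG2-AhR-luc (HG2L7.5c1) cells, 4000/well, treated 24 h at 37 C with compound; viability measured as CellTiter-Fluor fluorescence after 30 min in the same wells as the luciferase read.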

[2] = target: Peroxisome proliferator-activated receptor gamma (Homo sapiens) (UniProt P37231); assay: qHTS assay to identify small molecule agonists of the peroxisome proliferator-activated receptor gamma (PPARg) signaling pathway (AID 743094; active means well fitted activation curve with a large enough effect in the signal ratio in the repeat runs, not every such curve was filed as active; the % refers to the signal ratio)
Procedure, shortened: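 Cell-based bla reporter, HEK293H background, PPARg-driven UAS. Pre-incubation 5 h, 37C, 5% CO2. Compound 17 h, 37C. Substrate 1 h RT; fluorescence.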

[3] = qHTS assay to identify small molecule antagonists of the peroxisome proliferator-activated receptor gamma (PPARg) signaling pathway - cell viability counter screen (AID 743194); further: nearly all actives have a fitted effect of over 55% in size; further: potency means the concentration at half of the fitted maximal effect
Procedure, shortened: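 Cytotoxicity counter screen in PPARg-bla HEK293H cells, same wells as reporter assay. Compounds plus 50 nM rosiglitazone (final) for 17 h at 37 C, then viability read by CellTiter-Glo luminescence.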

[4] = qHTS assay for small molecule agonists of the antioxidant response element (ARE) signaling pathway - cell viability counter screen (AID 743203; calls by dose curve; further: nearly all actives have a fitted effect of over 55% in size)
Procedure, shortened: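 Measured in the same wells as the beta-lactamase ARE reporter, this read-out is CellTiter-Glo luminescence from HepG2 ARE-bla cells given compounds for 16 hrs.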

[5] = qHTS assay for small molecule activators of the heat shock response signaling pathway - cell viability counter screen (AID 743209); further: nearly all actives have a fitted effect of over 50% in size
Procedure, shortened: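 Same-well multiplex: after 2.5 h room-temperature incubation with LiveBLAzer B/G substrate and fluorescence reading, CellTiter-Glo reagent was added to HSE-bla HeLa cells that had received compound for 5 h at 37 C; luminescence read after 30 min.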

[6] = qHTS assay for small molecule activators of the heat shock response signaling pathway (AID 743210; active means well fitted activation curve with a large enough effect in the signal ratio in the repeat runs, with a control signal flat, not every such curve was filed as active; the % refers to the signal ratio;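 further: HeLa cells with beta-lactamase reporter driven by heat shock elements; series mostly up to about 63 µM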)
Procedure, shortened: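 Following overnight attachment, HSE-bla HeLa cells received test compounds for 5 h at 37 C; beta-lactamase activity was then detected via FRET substrate fluorescence.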

[7] = qHTS assay to identify small molecule agonists of the peroxisome proliferator-activated receptor delta (PPARd) signaling pathway - cell viability counter screen (AID 743211); further: nearly all actives have a fitted effect of over 55% in size
Procedure, shortened: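 Multiplexed format: after the 2 h room-temperature LiveBLAzer B/G FRET step, CellTiter-Glo was added to the same wells. Luminescence after 30 min gave cell viability; compound exposure was 17 h at 37C.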

[8] = target: Peroxisome proliferator-activated receptor delta (Homo sapiens) (UniProt Q03181); assay: qHTS assay to identify small molecule agonists of the peroxisome proliferator-activated receptor delta (PPARd) signaling pathway (AID 743212; calls by dose curve)
Procedure, shortened: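 Tox21 library screened in GeneBLAzer PPARd UAS-bla HEK293H cells. After compound treatment at 37 C, a FRET-based beta-lactamase substrate was applied for 2 h and fluorescence recorded.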

[9] = qHTS assay to identify small molecule antagonists of the peroxisome proliferator-activated receptor delta (PPARd) signaling pathway - cell viability counter screen (AID 743213); further: nearly all actives have a fitted effect of over 50% in size
Procedure, shortened: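 Cytotoxicity counter screen: CellTiter-Glo luminescence read 30 min after addition, in the same wells as the reporter assay. There, PPARd UAS-bla HEK293H cells (3000/well) were treated 17 h at 37 C with compound and 300 nM L165041.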

[10] = target: Peroxisome proliferator-activated receptor delta (Homo sapiens) (UniProt Q03181); assay: qHTS assay to identify small molecule antagonists of the peroxisome proliferator-activated receptor delta (PPARd) signaling pathway (AID 743215; active means well fitted inhibition curve with a large enough effect in the signal ratio in the repeat runs, not every such curve was filed as active; the % refers to the signal ratio;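 further: cells stimulated with agonist L165041 at 300 nM final during compound exposure; series mostly up to about 62 µM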)
Procedure, shortened: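 Fluorescence from cleaved LiveBLAzer B/G FRET substrate (2 h, room temperature) reports PPARd-driven beta-lactamase in HEK293H UAS-bla cells. Cells had been treated 17 h at 37 C with compound plus 300 nM final L165041.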

[11] = qHTS assay to identify small molecule agonists of the farnesoid-X-receptor (FXR) signaling pathway - cell viability counter screen (AID 743218); further: nearly all actives have a fitted effect of over 45% in size; further: potency means the concentration at half of the fitted maximal effect
Procedure, shortened: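 Readout: CellTiter-Glo luminescence, 30 min RT, multiplexed after the FXR-bla FRET reading. HEK 293T FXR-UAS-bla cells received compound 5 h post-plating and were incubated 16 h at 37 C.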

[12] = qHTS assay to identify small molecule antagonists of the farnesoid-X-receptor (FXR) signaling pathway - cell viability counter screen (AID 743221; active means well fitted cell-killing curve with a large enough effect in the repeat runs, not every such curve was filed as active; further: nearly all actives have a fitted effect of over 50% in size)
Procedure, shortened: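 CellTiter-Glo, 30 min RT, luminescence; same wells as the LiveBLAzer FRET read. Cells: FXR-UAS-bla HEK 293T. Treatment: compound with chenodeoxycholic acid 50 uM final, 16 h at 37 C.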

[13] = target: Vitamin D3 receptor (Homo sapiens) (UniProt P11473); assay: qHTS assay to identify small molecule agonists of the vitamin D receptor (VDR) signaling pathway (AID 743222; calls by dose curve)
Procedure, shortened: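 Following 4 h attachment at 37C, VDR-bla cells (2,000 per well) received DMSO-dissolved compounds or controls. After 16 h incubation, LiveBLAzer B/G FRET substrate was added and fluorescence read 2 h later at room temperature.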

[14] = target: Vitamin D3 receptor (Homo sapiens) (UniProt P11473); assay: qHTS assay to identify small molecule antagonists of the vitamin D receptor (VDR) signaling pathway (AID 743223; active means well fitted inhibition curve with a large enough effect in the signal ratio in the repeat runs, not every such curve was filed as active; the % refers to the signal ratio)
Procedure, shortened: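 After VDR-bla cells are plated and left 4 h at 37C, DMSO-dissolved compounds and 3 nM (final) calcitriol agonist are added. Incubation continues 16 h at 37C; FRET beta-lactamase substrate then develops 2 h at room temperature.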

[15] = qHTS assay to identify small molecule agonists of the vitamin D receptor (VDR) signaling pathway - cell viability counter screen (AID 743224); further: series mostly up to about 63 µM; nearly all actives have a fitted effect of over 50% in size
Procedure, shortened: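 In parallel with the bla FRET readout, cytotoxicity toward VDR-bla cells after 16 h compound exposure was assessed by CellTiter-Glo, with luminescence recorded after a 30 min room-temperature incubation.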

[16] = qHTS assay for small molecule agonists of the antioxidant response element (ARE) signaling pathway (AID 743202; active means well fitted activation curve with a large enough effect in the signal ratio in the repeat runs, not every such curve was filed as active; the % refers to the signal ratio; further: potency means the concentration at half of the fitted maximal effect)
Procedure, shortened: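 HepG2 ARE-bla cells; 16 h treatment at 37 C; FRET-based beta-lactamase fluorescence read after 2 h substrate incubation at room temperature.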

[17] = target: Peroxisome proliferator-activated receptor gamma (Homo sapiens) (UniProt P37231); assay: qHTS assay to identify small molecule antagonists of the peroxisome proliferator-activated receptor gamma (PPARg) signaling pathway (AID 743191; calls by dose curve; further: nearly all actives have a fitted effect of over 30% in size; further: potency means the concentration at half of the fitted maximal effect)
Procedure, shortened: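 GeneBLAzer PPARg UAS-bla HEK293H cells, 5 h post-plating, exposed to compounds 17 h at 37C. LiveBLAzer B/G FRET substrate added for 1 h at room temperature; beta-lactamase reporter read by fluorescence intensity.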

[18] = target: Bile acid receptor (Homo sapiens) (UniProt Q96RI1); assay: qHTS assay to identify small molecule antagonists of the farnesoid-X-receptor (FXR) signaling pathway (AID 743217; active means well fitted inhibition curve with a large enough effect in the signal ratio in the repeat runs, not every such curve was filed as active; the % refers to the signal ratio)
Procedure, shortened: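 FRET fluorescence after 2 h room-temperature LiveBLAzer loading gives the readout. Prior step: FXR-bla HEK 293T cells, seeded and incubated 5 h, received test compounds plus 50 uM final CDCA for 16 h at 37 °C.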

[19] = target: Bile acid receptor (Homo sapiens) (UniProt Q96RI1); assay: qHTS assay to identify small molecule agonists of the farnesoid-X-receptor (FXR) signaling pathway (AID 743220; active means well fitted activation curve with a large enough effect in the signal ratio in the repeat runs, not every such curve was filed as active; the % refers to the signal ratio)
Procedure, shortened: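 FXR-UAS-bla HEK 293T cells carrying a UAS-driven beta-lactamase reporter were plated for 5 h at 37C/5% CO2, then exposed to DMSO-dissolved Tox21 10K compounds for 16 h at 37C. A LiveBLAzer B/G FRET substrate was loaded for 2 h at room temperature before fluorescence reading.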

Chain of Bile acid receptor (Homo sapiens) (Q96RI1 whole entry, looked up): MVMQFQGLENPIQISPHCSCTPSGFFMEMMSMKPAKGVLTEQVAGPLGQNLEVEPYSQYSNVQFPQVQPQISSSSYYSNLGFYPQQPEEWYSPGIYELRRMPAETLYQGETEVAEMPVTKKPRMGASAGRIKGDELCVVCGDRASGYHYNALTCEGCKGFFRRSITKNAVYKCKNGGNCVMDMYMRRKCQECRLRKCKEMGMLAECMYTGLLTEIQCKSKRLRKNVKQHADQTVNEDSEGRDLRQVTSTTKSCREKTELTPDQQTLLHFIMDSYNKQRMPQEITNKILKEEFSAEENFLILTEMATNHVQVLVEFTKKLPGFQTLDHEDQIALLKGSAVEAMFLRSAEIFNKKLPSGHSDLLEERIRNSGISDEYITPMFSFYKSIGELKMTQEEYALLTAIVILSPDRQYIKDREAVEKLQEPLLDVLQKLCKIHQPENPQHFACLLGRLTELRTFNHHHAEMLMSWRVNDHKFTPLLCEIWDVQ
Chain of Peroxisome proliferator-activated receptor delta (Homo sapiens) (Q03181 whole entry, looked up): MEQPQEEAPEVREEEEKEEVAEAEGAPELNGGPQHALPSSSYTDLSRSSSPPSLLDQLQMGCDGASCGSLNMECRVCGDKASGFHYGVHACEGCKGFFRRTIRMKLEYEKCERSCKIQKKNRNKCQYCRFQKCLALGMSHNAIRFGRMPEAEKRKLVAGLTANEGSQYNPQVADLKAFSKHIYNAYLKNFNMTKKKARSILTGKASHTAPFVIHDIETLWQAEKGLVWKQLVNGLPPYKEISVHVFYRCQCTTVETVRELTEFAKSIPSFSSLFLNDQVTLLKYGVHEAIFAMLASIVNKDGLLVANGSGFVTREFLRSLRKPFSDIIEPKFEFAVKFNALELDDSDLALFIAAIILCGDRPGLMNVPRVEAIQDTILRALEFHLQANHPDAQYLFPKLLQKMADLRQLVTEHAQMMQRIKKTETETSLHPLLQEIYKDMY
Chain of Peroxisome proliferator-activated receptor gamma (Homo sapiens) (P37231 whole entry, looked up): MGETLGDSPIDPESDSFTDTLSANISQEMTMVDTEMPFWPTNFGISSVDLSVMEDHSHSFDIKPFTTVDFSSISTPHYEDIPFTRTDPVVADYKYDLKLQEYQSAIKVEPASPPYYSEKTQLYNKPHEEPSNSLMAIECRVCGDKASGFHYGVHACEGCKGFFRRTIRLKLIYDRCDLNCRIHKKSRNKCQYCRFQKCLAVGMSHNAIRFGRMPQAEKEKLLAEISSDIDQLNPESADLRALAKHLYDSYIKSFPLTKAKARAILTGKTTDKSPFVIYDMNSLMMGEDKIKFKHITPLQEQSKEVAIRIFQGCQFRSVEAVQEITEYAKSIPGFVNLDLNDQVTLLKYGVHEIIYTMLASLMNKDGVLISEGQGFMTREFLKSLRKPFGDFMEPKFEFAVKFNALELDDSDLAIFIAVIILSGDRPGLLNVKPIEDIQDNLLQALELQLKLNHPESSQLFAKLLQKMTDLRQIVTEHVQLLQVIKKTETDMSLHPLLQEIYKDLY
Chain of Vitamin D3 receptor (Homo sapiens) (P11473 whole entry, looked up): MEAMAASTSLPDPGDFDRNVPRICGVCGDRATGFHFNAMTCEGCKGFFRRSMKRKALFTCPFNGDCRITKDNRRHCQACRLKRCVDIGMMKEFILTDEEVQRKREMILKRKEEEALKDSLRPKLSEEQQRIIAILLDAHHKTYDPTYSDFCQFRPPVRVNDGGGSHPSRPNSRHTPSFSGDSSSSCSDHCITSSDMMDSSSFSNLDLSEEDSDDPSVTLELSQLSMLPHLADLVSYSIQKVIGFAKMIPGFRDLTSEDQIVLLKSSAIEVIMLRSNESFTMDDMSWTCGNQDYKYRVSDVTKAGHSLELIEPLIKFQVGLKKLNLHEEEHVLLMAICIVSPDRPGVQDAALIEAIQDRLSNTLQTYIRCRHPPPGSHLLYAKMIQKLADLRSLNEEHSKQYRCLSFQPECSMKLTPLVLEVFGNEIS

| SMILES | Potency [1] | Potency [2] | Potency [3] | Potency [4] | Potency [5] | Potency [6] | Potency [7] | Potency [8] | Potency [9] | Potency [10] | Potency [11] | Potency [12] | outcome [13] | outcome [14] | Potency [15] | Potency [16] | Potency [17] | Potency [18] | Potency [19] |
| --- | --- | --- | --- | --- | --- | --- | --- | --- | --- | --- | --- | --- | --- | --- | --- | --- | --- | --- | --- |
| CCCOC(=O)c1ccc(N)cc1 | inactive | inactive | inactive | inactive | inactive | inactive | inactive | inactive | inactive | inactive | inactive | inactive | inactive | inactive | inactive |  |  |  |  |
| Nc1ccc(Cl)cc1[N+](=O)[O-] | inactive | inactive | inactive | inactive | inactive |  | inactive | inactive | inactive |  | inactive | inactive | inactive | inactive | inactive | inactive |  |  |  |
| COc1cc2[nH]c(=O)[nH]c(=O)c2cc1OC | inactive | inactive | inactive | inactive | inactive |  | inactive | inactive | inactive | inactive | inactive | inactive | inactive | inactive | inactive | inactive |  |  |  |
| COc1cc2c(cc1OC)-c1cc(=Nc3c(C)cc(C)cc3C)n(C)c(=O)n1CC2 | 29800 nM (active) |  |  |  | inactive |  |  |  |  |  | inactive | inactive |  | inactive |  |  | 13300 nM (active) |  |  |
| CCC(C(=O)OCCOCCN(CC)CC)c1ccccc1 (centres undefined) | inactive | inactive | inactive | inactive | inactive | inactive | inactive |  | inactive |  | inactive | inactive | inactive | inactive | inactive | inactive |  | inactive | inactive |
| Cc1cc(O)c(C(C)C)cc1Cl | inactive |  | inactive | inactive | inactive | inactive | inactive | inactive | inactive | inactive | inactive | inactive | inactive | inactive | inactive | inactive |  | inactive | inactive |
| CC(CCc1ccc2c(c1)OCO2)NN (centres undefined) | inactive | inactive | inactive | inactive | inactive | inactive | inactive | inactive | inactive |  | inactive | inactive |  |  | inactive |  | inactive |  |  |
| C[C@@H]1C[C@H]2[C@@H]3CCC4=CC(=O)C=C[C@]4(C)[C@@]3(F)[C@@H](O)C[C@]2(C)[C@H]1C(=O)CO | inactive | inactive | inactive | inactive | inactive |  | inactive | inactive | inactive |  | inactive | inactive | inactive | inactive | inactive |  |  |  |  |
| O=C(Nc1ccc([N+](=O)[O-])cc1)Nc1ccc([N+](=O)[O-])cc1 | inactive | inactive | 1330 nM (active) |  | inactive | inactive |  |  |  |  | 750 nM (active) |  | inactive | inactive |  | 2660 nM (active) |  | inactive | inactive |
| CCc1c2c(nc3ccc(OC(=O)N4CCC(N5CCCCC5)CC4)cc13)-c1cc3c(c(=O)n1C2)COC(=O)[C@]3(O)CC |  |  | inactive | inactive | inactive | inactive | inactive | inactive |  |  | inactive | inactive |  |  |  |  |  |  | inactive |
| CC(C)CCCC(=O)O |  | inactive | inactive |  | inactive | inactive | inactive | inactive | inactive | inactive | inactive | inactive | inactive |  | inactive |  | inactive | inactive | inactive |
